This is a sample that favours compounds with a hit; in the whole collection about 3.9% have one here.
Peg3 promoter – reduces Peg3 promoter-driven luciferase expression in HeLa; hit rate 1.7% among 360,000; AID 588405; inhibition, % at 20 µM; HeLa PEG-Prom luciferase reporter, luminescence, overnight;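 active = inhibition of at least 50% at 20 µM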
KKLEB cytotox – counter-screen for CF NF-kB inhibitors: cytotoxicity; KKLEB CF airway cells viability, ATPlite luminescence, overnight; active compounds read low; cells stimulated with P. aeruginosa culture filtrate; activity change (cytotoxicity), % at 5 µM; hit rate 0.36% among 360,000;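 active = corrected activity change at or below -50% at 5 µM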
HIF-2a inh – HIF-2a inhibition; 786-0 RCC cells HIF-2a reporter, luciferase luminescence, overnight; inhibition, % at 18.8 µM; hit rate 0.72% among 360,000;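 active = inhibition of the luminescence signal of 40% or more relative to plate controls, in a single-dose primary screen at 18.75 µM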
TROY signal inh – blocks TROY-dependent signaling in reporter cells; Q293 LMP1-TROYcd NF-kB luciferase reporter, 4 h; inhibition, % at 10 µM; hit rate 0.98% among 360,000; AID 1347056;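 active = compounds whose plate-normalised and pattern-corrected inhibition of the luciferase reporter signal at the single screening dose is 50% or more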
CF NFkB block – blocks PAF-induced NF-kB reporter in cystic fibrosis cells; KKLEB NF-kB-GFP reporter, GFP fluorescence overnight; inhibition, % at 5 µM; hit rate 0.86% among 360,000; AID 588850;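 active = at least 50% inhibition at 5 µM, scaled per plate between neutral and stimulator controls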;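 also: PAF is a Pseudomonas aeruginosa culture filtrate used as stimulus; plate controls were PAF-stimulated DMSO wells for no effect and unstimulated DMSO wells for full effect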
TWEAK-Fn14 inh – blocks TWEAK-Fn14 interaction in a reporter cell assay | hit rate 2% among 360,000 | AID 1159606 | inhibition, % at 10 µM | TWEAK-stimulated Fn14 reporter cells, luciferase luminescence, 8 h; in the data active = inhibition above about 50%
An asterisk follows results filed as active; . = no result given; ! = not confirmed by another sample.

SMILES | Peg3 promoter | KKLEB cytotox | HIF-2a inh | TROY signal inh | CF NFkB block | TWEAK-Fn14 inh
CC(=O)Nc1cc2nn(-c3ccccc3)nc2cc1Cl | -209.6 | -1.7 | -179.0 | -26.5 | -17.3 | 27.6
CN(C)c1ccc(N/C=C/C(=O)c2ccco2)cc1 | -16.6 | -22.3 | -29.1 | -14.1 | 3.6 | 86.3*
C[C@H](CO)N1C[C@H](C)[C@H](CN(C)S(=O)(=O)c2cccs2)Oc2ccc(NC(=O)Nc3ccc4c(c3)OCO4)cc2CC1=O | 25.4 | 0.1 | 11.5 | 7.8 | 13.8 | 11.4
O=C(/C=C/c1cccc([N+](=O)[O-])c1)c1ccco1 | 7.5 | -6.2 | 7.0 | 11.9 | 3.4 | 30.9
O=C(CCNC(=O)c1ccccc1Cl)Nc1nc(-c2ccc3ccccc3c2)cs1 | -0.9 | -15.4 | -27.7 | 34.1 | -14.0 | 53.3*
COCc1cc(=O)n2[nH]cc(-c3ccccc3)c2n1 | -44.3 | -8.5 | -29.2 | 21.5 | 2.9 | 11.8
O=[N+]([O-])c1cc(S(=O)(=O)Oc2ccccc2)ccc1Cl | 107.1* | -72.0* | 88.2* | 4.6 | 88.5* | 38.0
O=C(OCc1nc2scc(-c3ccccc3)c2c(=O)[nH]1)c1cc([N+](=O)[O-])ccc1Cl | 26.3 | 8.2 | 2.2 | 32.6 | -6.5 | 63.0*
CC1CCC(C(C)C)C(OC(=O)Cn2c(-c3ccccc3)[n+](C)c3ccccc32)C1 (configuration not stated) | 65.2* | -54.3*! | -1.5 | 56.7* | 55.3*! | 63.7*
Cc1ccc(C)c(COC(=O)c2cccc(S(=O)(=O)N3CCCC3)c2)c1 | 14.7 | 1.7 | -2.8 | -14.4 | -4.4 | -29.1
Cc1nn(-c2nc3ccccc3s2)c(C)c1Oc1ccccc1O | -314.5 | -1.5 | -124.1 | 62.3* | -4.6 | 46.9
COc1ccc(OC)c(CN2CCN(S(=O)(=O)c3ccc(NC(C)=O)cc3)CC2)c1 | -1.2 | -3.4 | -2.2 | 43.4 | 0.5 | -7.6
CC1(c2nnnn2-c2ccc3c(c2)OCCO3)CCC(=O)N1CCc1ccccc1F (configuration not stated) | . | . | 12.7 | 37.1 | . | 68.3*
O=C(Nc1ccc(F)cc1)N(Cc1ccco1)Cc1cc2cc3c(cc2[nH]c1=O)OCO3 | 28.5 | 11.1 | 8.9 | 10.6 | -17.7 | 24.0
O=C(Nc1ccc2c(c1)OCCO2)c1cc2sccc2n1Cc1ccccc1 | -156.3 | 3.6 | -82.8 | 24.2 | -1.4 | 52.9*
O=C(NN=Cc1ccc(O)cc1O)c1ccccc1NS(=O)(=O)c1cccs1 | -9.6 | -0.5 | 1.6 | 5.7 | -3.8 | 3.6
COc1cccc(C(=O)Nc2nc3ccccc3s2)c1 | -249.2 | -0.9 | -266.9 | -18.5 | -13.1 | 29.9
O=c1[nH]c(CSc2nnc(-c3ccccc3)n2C2CCCCC2)nc2ccccc12 | 20.2 | -4.7 | -12.6 | 21.3 | 11.0 | 22.1
CCCCC(=O)NC(c1ccc(C(C)C)cc1)c1ccc2cccnc2c1O (configuration not stated) | 52.5* | -15.3 | 12.6 | 15.9 | -7.7 | 21.6
CCN(CC(=O)NCc1ccc(F)cc1)CC(=O)NC1CCCC1 | -2.8 | 9.1 | 11.6 | 12.1 | 13.6 | -1.3
CCN(CC)c1ccc(N2C(=O)/C(=C\c3cccnc3)SC2=S)cc1 | 23.5 | 4.1 | 10.8 | -2.5 | 4.5 | 13.8
CCc1ccc2cccc3c2c1N=CN3C | 12.9 | -5.2 | 13.4 | 18.7 | -5.5 | 86.3*
CCc1cnc(Nc2nc(C(N)Cc3ccc(Cl)cc3)cs2)nc1 (configuration not stated) | 3.6 | -2.4 | 9.4 | 3.6 | 0.7 | -6.4
Cn1nnnc1SCc1cccc2ccccc12 | 3.5 | 6.4 | -2.5 | -9.8 | 9.6 | -3.7
O=C(C1CCN(c2ncnc3c2nc2n3CCCCC2)CC1)N1CCN(c2cccc(Cl)c2)CC1 | 59.6* | -9.0 | 27.4 | 49.2 | -8.9 | 54.1*
SMILES | Peg3 promoter | KKLEB cytotox | HIF-2a inh | TROY signal inh | CF NFkB block | TWEAK-Fn14 inh
O=C1/C(=C/c2cccnc2)SC(=S)N1c1ccc(O)cc1 | 37.1 | -10.0 | 20.0 | 28.8 | 21.2 | 59.7*
COc1cc(/C=N/n2c(-c3ccc4c(c3)NC(=O)CO4)csc2=Nc2cccc(C)c2)ccc1O | 27.6 | -9.6 | -30.2 | 12.3 | 11.1 | 65.3*
CCN(Cc1ccccc1)C(=O)c1nn(-c2ccc(OC)cc2)c(=O)c2c1c1ccccc1n2C | 67.7* | -6.5 | 20.3 | -6.2 | 11.1 | 25.8
O=c1[nH][nH]c2cc(=O)n(-c3ccc(Cl)cc3)nc12 | -1.1 | 3.2 | 15.6 | -4.5 | -0.2 | -6.3
[N-]=[N+]=NC1C[C@H](n2ccc(=O)[nH]c2=O)O[C@@H]1CO (some centres not stated) | -7.3 | -60.8* | 5.6 | -6.9 | 6.5 | -5.3
Cn1c(CCN2CCCCC2)nc2cc(NC(=O)COc3ccc(Cl)cc3)ccc21 | 19.9 | -10.6 | 1.7 | 5.6 | -5.2 | -12.4
COc1ccc(N(CC(=O)NC2CC3CCC2C3)S(=O)(=O)c2ccccc2)cc1Cl (configuration not stated) | 20.9 | -7.8 | 16.2 | 10.5 | 11.6 | 90.8*
O=C1c2cccc3cccc(c23)C(=O)N1CCN1CCN(CC(O)COc2ccc3ccccc3c2)CC1 (configuration not stated) | 78.7* | -15.1 | -13.6 | -2.0 | -17.4 | 6.3
COc1ccc(COCC(O)CN2CCC(CN3C(=O)c4cccc5cccc(c45)C3=O)CC2)cc1OC (configuration not stated) | 20.0 | -11.7 | 7.3 | 1.6 | 4.9 | -19.9
CC12C=CC(=O)C=C1CCC1C3CCC(O)(C(=O)CO)C3(C)CC(O)C12F (configuration not stated) | -7.2 | 36.5 | 11.8 | 26.8 | 69.8* | 0.9
CCc1nnc(NC(=O)C2CCN(c3ncnc4sc(C)c(C)c34)CC2)s1 | 4.2 | -11.8 | 13.5 | 20.8 | 35.5 | -0.1
Cc1csc2ncnc(N3CCN(C(=S)Nc4ccc(F)cc4F)CC3)c12 | 15.8 | -5.0 | 23.9 | 89.8* | 32.6 | 54.5*
O=C(NCc1ccccc1)C(CCc1ccccc1)n1c(=O)c(-c2cc3ccccc3[nH]2)nc2ccccc21 (configuration not stated) | . | . | -21.0 | . | . | .
COc1cc(C)ccc1OCCCOc1c(Cl)cccc1Cl | -41.8 | 4.5 | -119.6 | -31.4 | -4.8 | -41.9
CN(C)CCNC(=O)c1cccc(-c2cnc3c(NC=O)cc(-c4cccs4)cn23)c1 | 52.9* | -13.5 | -38.8 | 1.2 | 2.5 | -10.1
Cn1c(=O)c2c(nc(NCCNC(=O)c3ccco3)n2Cc2ccccc2)n(C)c1=O | 17.9 | -0.7 | 13.2 | -14.1 | -11.1 | 98.4*
O=C(Nc1ccc2c(c1)OCCO2)c1ccco1 | -71.1 | -1.4 | -91.3 | 37.6 | -1.7 | 61.1*
O=C(CCN1C(=O)/C(=C/c2ccc(F)cc2)SC1=S)NCCc1ccc(O)cc1 | 83.0* | -0.3 | 13.0 | 1.2 | -6.3 | -6.7
COC(=O)CCSCC(=O)N1N=C(c2ccc(Br)cc2)CC1c1cccc(OC)c1OC (configuration not stated) | 12.7 | 2.5 | 6.3 | -3.8 | 2.4 | -19.0
COc1ccc(N(C(=O)Cc2cccs2)C(C(=O)NC2CCCC2)c2ccncc2)cc1 (configuration not stated) | -4.4 | -3.3 | -10.6 | -49.5 | 3.1 | 14.0

Source: PubChem BioAssay (Sanford-Burnham Center for Chemical Genomics)
